Measurements reported in PubChem BioAssay.

Molecular target: E3 ubiquitin-protein ligase XIAP (Homo sapiens) (UniProt P98170)
Assay: small molecules binding XIAP protein – biophysical, small-molecule microarray, fluorescence 635 nm, primary screen (AID 1181);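 further: score merges 667 nm emission and signal to noise over triplicate slides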
Conditions: higher = more signal

Chain of E3 ubiquitin-protein ligase XIAP (Homo sapiens) (P98170 whole entry, looked up): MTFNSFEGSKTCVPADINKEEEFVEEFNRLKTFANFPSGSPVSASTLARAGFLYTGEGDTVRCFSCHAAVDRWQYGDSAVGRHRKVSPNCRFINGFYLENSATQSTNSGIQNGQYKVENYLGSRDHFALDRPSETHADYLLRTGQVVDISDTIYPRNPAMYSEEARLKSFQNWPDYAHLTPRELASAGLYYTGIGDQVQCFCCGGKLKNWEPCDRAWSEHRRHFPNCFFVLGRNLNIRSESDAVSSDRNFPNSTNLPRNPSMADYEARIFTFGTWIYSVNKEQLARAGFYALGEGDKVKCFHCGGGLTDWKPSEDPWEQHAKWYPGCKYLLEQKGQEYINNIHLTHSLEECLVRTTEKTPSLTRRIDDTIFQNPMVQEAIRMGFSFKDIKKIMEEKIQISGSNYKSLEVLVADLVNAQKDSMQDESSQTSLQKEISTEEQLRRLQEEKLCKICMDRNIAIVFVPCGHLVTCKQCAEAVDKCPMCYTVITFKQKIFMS

In order of rising composite z-score:
1. COC(=O)CC=C[C@@H](C)[C@@H](C=NOC[C@@H](O)COCc1ccco1)NS(=O)(=O)c1ccc(C)cc1  -0.309
2. CCCNC(=O)OC[C@H]1O[C@H](CCON=C2C[C@@H](O)[C@@H](O)[C@@H]3[C@@H]4C(=O)N(CC)C(=O)[C@@H]4CC[C@@H]23)C=C[C@@H]1Oc1ccc(OC)cc1  -0.281
3. O=C1CCCC=C1C(O)C1CCCCC1 (configuration not stated)  -0.242
4. C[C@@H](c1ccccc1)N1C(=O)[C@H]2[C@H]3[C@H](O)[C@H](O)CC(=NOCc4ccccc4)[C@@H]3CC[C@H]2C1=O  -0.185
5. C=CC[C@@H]1C=C[C@H](ON=CC[C@@H]2C=C[C@H](OC(C)=O)[C@@H](COC(C)=O)O2)[C@@H](CO)O1  -0.158
6. O=C1[C@H]2[C@H]3[C@H](O)[C@H](O)CC(=NOC[C@@H](O)COCc4ccco4)[C@@H]3CC[C@H]2C(=O)N1Cc1ccc2c(c1)OCO2  -0.148
7. COc1ccc(COC(=O)NN=C2C[C@@H](O)[C@@H](O)[C@@H]3[C@@H]4C(=O)N([C@@H](C)c5ccccc5)C(=O)[C@@H]4CC[C@@H]23)cc1  -0.126
8. COC(=O)CC=C[C@@H](C)[C@@H](C=NOC[C@@H](C)[C@H](OCc1ccccc1)C(C)C)OC  -0.118
9. CC(=O)OC[C@H]1O[C@H](CCON=C(C)C)C=C[C@@H]1OC(C)=O  -0.102
10. CC(C)CON=C1C[C@@H](O)[C@@H](O)[C@@H]2[C@@H]3C(=O)N(Cc4ccc5c(c4)OCO5)C(=O)[C@@H]3CC[C@@H]12  -0.102
11. CCOC(=O)[C@H](Cc1ccccc1)NC(=O)CCC1CC(OC(=O)NCc2cccc3ccccc23)CC2(CCCC(COC(=O)NCCOc3ccccc3)O2)O1 (some centres not stated)  -0.102
12. CO[C@H]1COC(=O)[C@H](CCSC)NC(=O)CC=C[C@@H](C)[C@H](OC)COC(=O)[C@@H](OCc2ccccc2)C=C[C@@H]1C  -0.0965
13. CC(=O)OC[C@H]1O[C@H](CCON=C(C)CCN2CCCc3nc(C)c(C)cc32)C=C[C@@H]1OC(C)=O  -0.0878
14. COc1ccc(COC(=O)NN=C2C[C@@H](O)[C@@H](O)[C@@H]3[C@@H]4C(=O)N(C[C@@H]5CCCO5)C(=O)[C@@H]4CC[C@@H]23)cc1  -0.0559
15. CC(C)C(=O)N[C@H]1CCCN1C(=O)C=Cc1ccccc1  -0.0476
16. CC(=O)OC[C@H]1O[C@H](CC=NO[C@H](C)c2cn([C@@H]3COC[C@H]3O)nn2)C=C[C@@H]1OC(C)=O  -0.0447
17. COc1ccc(OC[C@@H](CO)OC)cc1  -0.0344
18. CON=C(C)CCN1CCc2nc(-c3ccccc3)c(-c3ccccc3)cc2C1  -0.0115
19. C[C@@H]1CC[C@H]2C(=O)N3[C@@H](CC[C@@H](C)[C@@H]3c3ccc(Br)cc3)C(=O)N2[C@H]1c1ccc(Br)cc1  -0.0056
20. CN1CCc2nc(-c3ccccc3)c(-c3ccccc3)cc2C1  0.0024
21. CCOC(=O)[C@H](CC(C)C)NC(=O)CCC1CC(OC(=O)NCc2ccc3c(c2)OCO3)CC2(CCCC(COC(=O)NCCC(C)C)O2)O1 (some centres not stated)  0.0065
22. CCOC(=O)CCN1C(=O)[C@H]2[C@H]3[C@H](O)[C@H](O)CC(=O)[C@@H]3CC[C@H]2C1=O  0.0408
23. COC(=O)[C@H](C)NC(=O)CC=C[C@@H](C)[C@@H]1C=C[C@H](O)[C@@H](CO)O1  0.0623
24. COC(=O)[C@H](C)NC(=O)CCC1CC(OC(=O)NCc2cccc3ccccc23)CC2(CCCC(COC(=O)NCCc3ccccc3OC)O2)O1 (some centres not stated)  0.0932
25. CCOC(=O)[C@H](CC(C)C)NC(=O)CCC1CC(OC(=O)NCc2ccc3c(c2)OCO3)CC2(CCCC(COC(=O)NCCOc3ccccc3)O2)O1 (some centres not stated)  0.154
26. C=CC[C@@H]1C=C[C@H](ON=C(C)CCN2CCCCc3nc(C)c(C)cc32)[C@@H](CO)O1  0.183
27. COC(=O)[C@H](CCSC)NC(=O)CC=C[C@@H](C)CO  0.262
28. COc1ccc(COC(=O)NN=C2C[C@@H](O)[C@@H](O)[C@@H]3[C@@H]4C(=O)N(c5cccc(Oc6ccccc6)c5)C(=O)[C@@H]4CC[C@H]23)cc1  0.274
29. COc1ccc(OC[C@@H]2CC3[C@@H](c4ccc(Br)cc4)[C@H](C)CC[C@H]3C(=O)O2)cc1 (some centres not stated)  0.326
30. CCN1C(=O)[C@H]2[C@@H]3C(=CC[C@H]2C1=O)C(=O)[C@H]1O[C@H]1[C@H]3O  0.334
31. CON=C(C)CCN1CCCCc2nc(C)c(C)cc21  0.496
32. C=CC[C@@H]1C=C[C@H](ON=C(C)CCN2CCCc3nc(C)c(C)cc32)[C@@H](CO)O1  1.07
